Experimental data reported in ChEMBL document CHEMBL1157539, “Thousands of chemical starting points for antimalarial lead identification” (Nature, 2010).

Each compound was assayed on HepG2 (assay: GSK_TCMDC: Percent inhibition of human HepG2 cell line. Test compounds present at 10uM.).
Format: functional
In the case of O=C(Nc1ccc(-c2ccccc2)cc1)Nc1cccc(Cn2ncc(N3CCNCC3)c(Cl)c2=O)c1.O=C(O)C(F)(F)F, the Inhibition is reported as 30%.
Work on COc1c(C2CCN(CCCCNC(=O)c3ccc(-c4ccc(C(=O)C(F)(F)F)cc4)cc3)CC2)ccc2c1CCCC2 yielded an Inhibition of 99%.
For CCN(CC)S(=O)(=O)c1ccc(Cl)c(C(=O)Nc2ccc3nc(C)sc3c2)c1, the Inhibition was 9%.
O=C(/C=C/c1ccc(Cl)c(Cl)c1)NCCCCCN1CCCC(CNS(=O)(=O)c2cccc(C(F)(F)F)c2)C1 (stereo not given) gave an Inhibition of 73%.
For COc1ccccc1-c1cccc(-c2cccc(NC(=O)c3ccc([N+](=O)[O-])o3)c2)n1, the Inhibition was 78%.
Work on CN(C)CCNCc1cccc(-c2ccc3c(Nc4ccc(Oc5ccccn5)cc4)ccnc3c2)c1 yielded an Inhibition of 27%.
O=C(Nc1ccc2c(c1)CCN2C1CCN(Cc2cccc(F)c2F)C1)c1ccco1 (stereo not given) gave an Inhibition of 0%.
Work on Cc1cc2nc(-c3ccc(/C=C/C(=O)NC4CCCCC4)cc3)[nH]c2cc1C yielded an Inhibition of 9%.
C#CCOc1ccc(N2C(N)=NC(N)=NC2(C)C)cc1.Cl showed an Inhibition of 43%.
CC(C)(C)c1ccc(CN2CCC(CNC(=O)c3cc(-c4cccc(C(F)(F)F)c4)cs3)C2)cc1.O=C(O)C(F)(F)F (stereo not given) gave an Inhibition of 80%.
For O=C(O)C(F)(F)F.c1cc(CN2CCCCC2)cc(-c2cccc(-c3nc4ccccc4[nH]3)c2)c1, the Inhibition was 39%.
Compound CCC[C@@H]1CCN[C@H]([C@H](O)c2ccnc3ccc(OC)cc23)C1.Cl has an Inhibition of 0%.
O=C(/C=C/c1ccc(Cl)c(Cl)c1)N1CCC(NCc2c[nH]c3ccccc23)CC1 showed an Inhibition of 36%.
With O=C(O)/C=C\C(=O)O.OCCN1CCN(C2Cc3ccc(F)cc3Sc3ccc(Cl)cc32)CC1 (stereo not given) the Inhibition was 56%.
Compound CCNc1cc(C(=O)N[C@@H](Cc2ccccc2)[C@H](O)CNC(C)(C)CSCC(C)C)cc(N2CCCC2=O)c1 has an Inhibition of 0%.
O=C(Nc1cccc(C(F)(F)F)c1)NC1CCN(c2ccnc3ccccc23)C1.O=C(O)C(F)(F)F (stereo not given) showed an Inhibition of 23%.
CN1CCN(c2ccnc3ccc(NC(=O)Nc4cccc5c(C#N)cccc45)cc23)CC1 was tested, and the Inhibition was 0%.
COc1ccc(Cl)cc1-c1nc(C(=O)NCCN2CCCCC2)c(C)s1.O=C(O)C(F)(F)F was tested, and the Inhibition was 16%.
COc1nc2c(CCN3CCC(NCc4ccc5c(c4)NC(=O)CO5)CC3)c(Cl)cnc2cc1F.Cl was tested, and the Inhibition was 15%.
CCCCCCNC(=O)C1Cc2c([nH]c3cc(Cl)ccc23)C2(CCN(Cc3ccccc3)CC2)N1 (stereo not given) was tested, and the Inhibition was 21%.
In the case of COc1cc(Nc2ncnc3cc(OC)c(OC)cc23)cc([N+](=O)[O-])c1.Cl, the Inhibition is reported as 8%.
CCCCCC(=O)N1CCOC(CCN2CCC(c3ccccc3)CC2)(c2ccc(Cl)c(Cl)c2)C1 (stereo not given) showed an Inhibition of 17%.
Compound Cc1cccc2nc(-c3ccc(-c4ccc(CNCc5cccc(N)c5)cc4)s3)[nH]c12.O=C(O)C(F)(F)F has an Inhibition of 10%.
Cc1cccc2nc(-c3ccc(-c4cccc(CNCc5ccc(S(C)(=O)=O)cc5)c4)s3)[nH]c12.O=C(O)C(F)(F)F gave an Inhibition of 31%.
O=C1CN(C(=O)CCC2CCCC2)C(c2ccc(F)cc2)c2cc(F)ccc2N1 (stereo not given) showed an Inhibition of 12%.
Work on COc1ccc2c(-c3ccccc3)noc2c1 yielded an Inhibition of 0%.
Work on CC(=O)c1c(Cc2ccccc2Cl)c[nH]c1C yielded an Inhibition of 0%.
Cc1cc(Cl)ccc1NC(=O)Nc1ccc2nccc(N3CCN(C)CC3)c2c1 showed an Inhibition of 0%.
C=CCOc1ccc(C(=O)Nc2nonc2-c2ccc(OC)c(OC)c2)cc1 showed an Inhibition of 2%.
O=C(Nc1ccc(Cl)cc1)c1ccc(CN2CCCN(Cc3ccc(F)cc3)CC2)cc1.O=C(O)C(F)(F)F gave an Inhibition of 48%.
Work on O=C(CNC(=O)c1ccc(O)cc1)Nc1cccc(-c2cccc(-c3nc4cc(C(F)(F)F)ccc4[nH]3)c2)c1 yielded an Inhibition of 63%.
With O=c1cc(NCCC(CNCc2ccc(Br)o2)NCc2cc(Br)cc(Br)c2)[nH]c2ccccc12 (stereo not given) the Inhibition was 2%.
O=C(/C=C/c1ccc(Cl)c(Cl)c1)N1CCN(C(=O)Nc2ccc(C(F)(F)F)cc2)CC1 was tested, and the Inhibition was 47%.
OC(CNCc1ccccc1OCc1ccccc1)c1cccc(I)c1 (stereo not given) was tested, and the Inhibition was 2%.
O=C(O)C(F)(F)F.O=C1OC2(CCN(Cc3cccc(-c4ncc[nH]4)c3)CC2)CN1CCNCc1ccccc1 gave an Inhibition of 0%.
O=C(NCCCNc1nc2ccccc2[nH]1)c1cccc(OC(F)(F)F)c1 was tested, and the Inhibition was 12%.
O=C1C(c2ccccc2)=C(Nc2cc(Cl)cc(Cl)c2)c2ccccc21 showed an Inhibition of 0%.
Compound CN1CCN(c2ccnc3ccc(NC(=O)Nc4ccc(-c5ccncc5)c(C#N)c4)cc23)CC1 has an Inhibition of 32%.
CCOC(=O)N1CCN(CCCCNc2c3ccc(Cl)cc3nc3ccc(OC)cc23)CC1.Cl gave an Inhibition of 25%.
In the case of CCNc1cc(C(=O)N[C@@H](Cc2ccoc2)[C@H](O)CNC(C)CCCC(C)C)cc(N2CCCCS2(=O)=O)c1.Cl (stereo not given in full), the Inhibition is reported as 0%.
